# Laboratory results from the supplement of paper PMC6555819.
# Experiments:
# Experiment in all cases: PBM binding z-score (relative to random genomic background probes); higher = stronger binding; sequences stand for … in GC…GCGATTGACAGCGTAGAATGAAGG
# [1] = test system: FXR:RXRa (NR concentration 270 nM, RXRa partner concentration 90 nM)
# Method in brief: (§1)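 Random background probes are the reference for binding z-scores. These scores derive from regression-normalized fluorescence on custom Agilent 4×180K protein-binding microarrays incubated 1 h with ligand-free nuclear receptor dimers. Binding was detected with antibodies against each partner (one per run).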
# [2] = test system: LXRa:RXRa (NR concentration 270 nM, RXRa partner concentration 90 nM)
# Method in brief: as §1
# [3] = test system: LXRa homodimer (NR concentration 270 nM)
# Method in brief: as §1
# [4] = test system: LXRb:RXRa (NR concentration 270 nM, RXRa partner concentration 90 nM)
# Method in brief: as §1
# [5] = test system: LXRb homodimer (NR concentration 270 nM)
# Method in brief: as §1
# [6] = test system: PPARa:RXRa (NR concentration 270 nM, RXRa partner concentration 90 nM)
# Method in brief: as §1
# [7] = test system: PPARg:RXRa (NR concentration 180 nM, RXRa partner concentration 90 nM)
# Method in brief: as §1
# [8] = test system: PPARg:RXRa 270nM:90nM, anti-RXR (NR concentration 270 nM, RXRa partner concentration 90 nM)
# Method in brief: as §1
# [9] = test system: PPARg:RXRa 30nM:10nM, anti-RXR (NR concentration 30 nM, RXRa partner concentration 10 nM)
# Method in brief: as §1
# [10] = test system: PPARg:RXRa 90nM:30nM, anti-RXR (NR concentration 90 nM, RXRa partner concentration 30 nM)
# Method in brief: as §1
Sequence,PBM binding z-score [1],PBM binding z-score [2],PBM binding z-score [3],PBM binding z-score [4],PBM binding z-score [5],PBM binding z-score [6],PBM binding z-score [7],PBM binding z-score [8],PBM binding z-score [9],PBM binding z-score [10]
GAAACGAGGGCAAGTTGATAGCAGAGTTTGATGG,1.07,0.537,-0.42,0.157,-0.895,2.38,1.76,1.76,0.251,1.2
AATACAGGGTCATCATAGGCCAGAGTACGCACAG,6.85,6.83,2.28,4.77,1.57,5.63,6.31,5.66,2.51,4.41
ATATGTAGGTTACGGGTCATTCAGGTTGGTTCGC,3.73,3.96,2.11,3.61,0.71,5.56,9.4,8.21,6.67,8.55
TCAGCTAGGTCAACGATGGTCAGCTAATCTGCTA,3.13,2.34,-0.215,1.41,-0.491,3.2,2.64,2.95,2.5,2.66
TCATATAAGTAATACAGGTGAAAGTCGGCATCTA,1.33,1.22,0.589,1.15,0.275,1.79,1.29,2.38,4.28,3.42
CGTCCAAGGTCAGCAAGTCAGTGAAAGCGACGTG,4.99,3.1,-0.297,2.02,-0.381,4.25,2.21,3.14,0.523,1.9
TTGAGTAGGTTAGTCGGGGCATTCAGCCAACATA,0.205,0.325,0.413,0.932,0.285,1.11,0.307,0.997,0.398,0.742
TGAATGAGGTTAAAGCTCAGGGAACGTGGCGTCG,2.94,1.92,-0.466,0.894,-0.222,3.6,2.86,4,2.09,3.82
CTCGAAAGGTCTGTTGAGGTGAGTATACGGATAA,0.57,-0.177,-0.581,-0.275,-0.339,0.697,-0.00878,0.182,-0.0313,0.242
ATCTCTAGGTAAGACTCAGTTCCGTGAAGAACGC,0.132,0.397,0.225,0.111,0.896,-0.155,-0.0539,0.0133,-0.0195,0.0962
AGAACGTGGGCAATGAGTTGATAGCACGGGTGGC,-0.669,-0.786,-0.475,-1.07,-0.973,-0.601,0.723,-0.543,-0.342,-0.679
ACTCGGAGGACAAAGGTCTGAGCTACGCCAGTGA,-0.108,-0.415,-0.354,-0.796,-0.665,0.582,1.95,3.29,1.06,3.02
ATCTCTAGGTCAGACTCAGTTCAGTGAAGAACGC,2.16,3.65,3.15,2.13,2,2.7,3.02,2.96,0.87,2.1
ATCTCTAGGTAAGACCCAGTTCAGTGAAGAACGC,0.43,0.778,0.612,0.599,0.872,0.54,0.457,0.208,0.196,0.526
CCAGACAGGTGAAATGTAACTCAGTCTGGTACGC,0.0255,-0.0223,-0.367,0.217,0.0964,0.949,1.12,1.5,0.324,1.07
TCTTGTAGATCAAGCTGGTTAAGAAAGCCTGAGT,-0.0681,-0.116,-0.611,0.0138,-0.299,0.383,-0.868,1.04,2.54,1.73
CAAACTACGTCACCGGAAGGTCAAAGTCCGCATG,3.24,3.3,3.72,3.48,1.01,3.5,1.14,1.71,0.159,1.15
CTCGAAAGGTCGGTTGAGGTGCGTATACGGATAA,2.39,1.39,-0.235,1.24,-0.239,2.3,0.2,0.942,0.258,0.457
CGTCCATGGTCAATGCTAGGTCAGTGAAAGCATT,0.15,0.428,0.451,0.222,-0.306,0.49,-0.131,-0.408,-0.327,-0.269
ATCGAAAGGTCCAGGTGAGTATAGAGAAAGGGAA,0.612,0.816,0.0552,0.22,0.494,0.594,0.347,0.503,0.287,0.512
GATACAGGGTCAGCTAGAGTCCAGAGTATGGAAA,4.63,2.73,-0.197,2.46,-0.266,4.62,3.75,3.12,0.896,1.87
CCAGACAGGTGAGTAGGTAACTCAGCCTCGATTA,0.327,0.14,0.0547,-0.023,-0.401,0.695,0.545,0.565,-0.111,0.0174
ACTAGTTGGTCAGCTGAGGTCATACACAATTCGG,3.84,3.45,3.44,3.54,1.09,3.52,1.43,1.72,0.448,1.14
TCATATAGGTAAAGGTGAACGTCGAACGATATGA,1.01,1.27,-0.125,1.25,-0.0636,3.18,4.94,4.76,4.7,5.08
